Records with an inconclusive call do not appear. The source made the active and inactive calls. Unless noted, calls come from the whole dose curve; as a rule, active = well fitted curve in the direction sought with a large enough effect in the repeat runs; inconclusive = weak or mixed curves; inactive = no such curve, though single readings can be large; an effect the other way counts as inactive or inconclusive.
Tests used:
[1] = qHTS assay for small molecules that induce genotoxicity in human embryonic kidney cells expressing luciferase-tagged ATAD5 (AID 651632); note: nearly all actives have a fitted effect of over 15% in size
Method in brief: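 ATAD5-luc HEK293T, 2,000 cells/well; cpd or DMSO pin-transferred; 16 hr, 37C/5% CO2; Amplite 30 min RT; luminescence.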

[2] = qHTS assay for small molecule agonists of the p53 signaling pathway - cell viability (AID 651633; calls by dose curve;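 note: p53RE-bla HCT reporter cells with a stable beta-lactamase p53 reporter; series mostly up to about 83 µM; nearly all actives have a fitted effect of over 30% in size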)
Method in brief: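 p53RE-bla cells, seeded at 4,000 per well and rested 5 h at 37 C/5% CO2, received compounds in DMSO for 16 h at 37 C. CellTiter-Glo was then added, and luminescence was read after 30 min at room temperature to gauge cytotoxicity.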

[3] = qHTS assay for small molecule disruptors of the mitochondrial membrane potential - cell viability (AID 720634; calls by dose curve;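 note: human HepG2 liver cancer cells; series mostly up to about 83 µM; nearly all actives have a fitted effect of over 20% in size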)
Method in brief: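 Cells: HepG2, 2,000/well, attached overnight. Compound 1 hr, 37 C/5% CO2. +m-MPI dye, +CellTiter-Glo 30 min RT. Readout: luminescence (ATP).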

[4] = qHTS assay to test for compound auto fluorescence at 590 nm (red) in HepG2 cells (AID 720674)
Method in brief: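 Rose Bengal sodium served as the red fluorophore standard. HepG2 monolayers (overnight attachment, MEM with 10% FBS) were exposed to test compounds for 1 hr at 37 C and read at Ex 540/Em 590 nm.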

[5] = qHTS assay to test for compound auto fluorescence at 535 nm (green) in HepG2 cells (AID 720675)
[6] = qHTS assay to test for compound auto fluorescence at 460 nm (blue) in HEK293 cells (AID 720678)
Method in brief: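 HEK293 cells (2,000 per well, medium with 10% dialyzed FBS) attached for 4-5 hr at 37C, then received compound and stood overnight at 37C, 5% CO2. Blue fluorescence was read at Ex/Em 405/460 nm and expressed relative to triamterene.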

[7] = qHTS assay to test for compound auto fluorescence at 590 nm (red) in HEK293 cells (AID 720679)
Method in brief: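 HEK293 cells (2,000/well, medium with 10% dialyzed FBS) attached for 4-5 hr at 37C, received 23 nL compound and were incubated overnight at 37C, 5% CO2. Red fluorescence was then read at 540/590nm Ex/Em, referenced to Rose Bengal sodium.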

[8] = qHTS assay to test for compound auto fluorescence at 535 nm (green) in HEK293 cells (AID 720680)
[9] = qHTS assay to test for compound auto fluorescence at 535 nm (green) in HEK293 cell free culture (AID 720682)
Method in brief: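 No cells present: wells hold DMEM supplemented with 10% FBS, into which compound or vehicle is pinned. Green emission is then recorded (485 nm excitation, 535 nm emission) and scaled to fluorescein.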

[10] = qHTS assay to test for compound auto fluorescence at 590 nm (red) in HepG2 cell free culture (AID 720684)
Method in brief: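 Red fluorescence (540 nm excitation, 590 nm emission) was measured after compound transfer into cell-free MEM supplemented with 10% FBS. Values are equivalencies against Rose Bengal sodium.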

[11] = qHTS assay to test for compound auto fluorescence at 535 nm (green) in HepG2 cell free culture (AID 720686)
[12] = qHTS assay to test for compound auto fluorescence at 460 nm (blue) in HepG2 cells (AID 720687)
Method in brief: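 Cells (2,000/well in MEM with 10% FBS) attached overnight at 37 C, then were exposed to compound or DMSO for 1 hr at 37 C, 5% CO2. Fluorescence read at Ex/Em 405/460 nm, expressed as triamterene-equivalent signal.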

[13] = target: Glucocorticoid receptor (Homo sapiens) (UniProt P04150); test: qHTS assay to identify small molecule agonists of the glucocorticoid receptor (GR) signaling pathway (AID 720691; active = well fitted activation curve with a large enough effect in the signal ratio in the repeat runs, not every such curve was filed as active; the % refers to the signal ratio)
Chain of Glucocorticoid receptor (Homo sapiens) (P04150 whole entry, looked up): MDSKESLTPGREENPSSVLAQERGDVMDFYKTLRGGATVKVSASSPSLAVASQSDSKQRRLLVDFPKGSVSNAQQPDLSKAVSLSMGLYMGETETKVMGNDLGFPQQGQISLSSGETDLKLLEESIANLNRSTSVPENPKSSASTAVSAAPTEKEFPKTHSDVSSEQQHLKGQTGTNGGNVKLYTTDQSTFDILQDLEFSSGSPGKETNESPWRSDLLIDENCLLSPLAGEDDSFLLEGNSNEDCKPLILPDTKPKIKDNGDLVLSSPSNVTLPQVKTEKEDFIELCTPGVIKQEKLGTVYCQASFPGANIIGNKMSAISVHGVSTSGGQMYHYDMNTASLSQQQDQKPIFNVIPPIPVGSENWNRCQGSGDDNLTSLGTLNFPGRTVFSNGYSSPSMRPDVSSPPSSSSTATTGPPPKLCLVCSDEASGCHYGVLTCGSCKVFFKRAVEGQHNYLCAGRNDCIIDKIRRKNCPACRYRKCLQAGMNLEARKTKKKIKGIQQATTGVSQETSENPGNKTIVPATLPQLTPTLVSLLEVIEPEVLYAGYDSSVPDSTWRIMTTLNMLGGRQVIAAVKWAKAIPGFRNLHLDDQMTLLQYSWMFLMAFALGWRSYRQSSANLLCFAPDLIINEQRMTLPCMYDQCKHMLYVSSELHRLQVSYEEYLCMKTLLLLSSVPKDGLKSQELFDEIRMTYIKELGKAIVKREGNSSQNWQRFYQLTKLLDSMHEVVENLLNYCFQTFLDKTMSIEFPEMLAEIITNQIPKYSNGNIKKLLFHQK
Method in brief: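 Fluorescence intensity from LiveBLAzer B/G FRET substrate (2 h, room temperature) reports beta-lactamase expression driven by the glucocorticoid response element in GR-bla HeLa cells after 18 h compound exposure at 37 C.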

[14] = qHTS assay for small molecules that induce genotoxicity in human embryonic kidney cells expressing luciferase-tagged ATAD5 - cell viability (AID 651634; calls by dose curve; note: nearly all actives have a fitted effect of over 25% in size)
Method in brief: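 Fluorescence from CellTiter-Fluor, reporting protease activity within live cells, served as the viability read-out. HEK293T cells carrying luciferase-tagged ATAD5 had been treated with compound for 15.5 hr at 37C.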

[15] = qHTS assay to test for compound auto fluorescence at 460 nm (blue) in HEK293 cell free culture (AID 720681)
Method in brief: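 Test compounds were pinned into cell-free culture medium (DMEM with 10% FBS) and fluorescence was read directly at Ex/Em 405/460 nm. Signals were expressed as fluorescence equivalents of triamterene, with DMSO vehicle as control.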

[16] = qHTS assay to test for compound auto fluorescence at 590 nm (red) in HEK293 cell free culture (AID 720683)
Method in brief: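 Tox21 10K library compounds were pinned into cell-free DMEM with 10% FBS and fluorescence was read at excitation 540 nm. Activity is expressed as Rose Bengal sodium equivalency.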

[17] = qHTS assay to test for compound auto fluorescence at 460 nm (blue) in HepG2 cell free culture (AID 720685)
Method in brief: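 Compound (23 nL) or DMSO pinned into cell-free MEM with 10% FBS; blue fluorescence read at 405/460 nm excitation/emission, expressed as auto-fluorescence equivalency to triamterene.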

[18] = target: Glucocorticoid receptor (Homo sapiens) (UniProt P04150); test: qHTS assay to identify small molecule antagonists of the glucocorticoid receptor (GR) signaling pathway (AID 720692; active = well fitted inhibition curve with a large enough effect in the signal ratio in the repeat runs, not every such curve was filed as active; the % refers to the signal ratio)
Method in brief: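 HeLa GR-bla cells; cmpd + dex 5 nM final, 18 h 37 C; LiveBLAzer B/G FRET substrate 2 h RT; fluorescence intensity read. Antagonist mode, qHTS.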

[19] = qHTS assay for small molecule disruptors of the mitochondrial membrane potential (AID 720635)
Method in brief: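 HepG2 cells (2,000/well) attached overnight at 37C, then took compound for 1 hr at 37C, 5% CO2. Mito-MPS dye was added for 30 min; fluorescence was read at 490/535 nm (monomers) and 540/590 nm (aggregates).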
% is set by controls: 0 for no effect and ±100 for the full control effect.

CC(C)OC(=O)CCC(=O)OC(C)C
inactive: outcome [1] | outcome [2] | outcome [3] | outcome [4] | outcome [5] | outcome [6] | outcome [7] | outcome [8] | outcome [9] | outcome [10] | outcome [11] | outcome [12] | Potency [13]

COc1c2occc2c(OC)c2c(=O)cc(C)oc12
inactive: outcome [1] | Potency [14] | fluorescence, relative to Rose Bengal [4] 0.0231% [at 18.6 µM] | fluorescence, % of triamterene [6] 0.0098% [at 18.6 µM] | fluorescence, % of fluorescent control [7] 0.0103% [at 18.6 µM] | fluorescence, % of fluorescein [8] -0.0108% [at 18.6 µM] | fluorescence, % of fluorescent control [15] -0.0224% [at 18.6 µM] | fluorescence, % of fluorescent control [16] -0.33% [at 18.6 µM] | fluorescence, % of Rose Bengal [10] -0.125% [at 18.6 µM] | fluorescence, % of fluorescent control [17] -0.0661% [at 18.6 µM] | fluorescence, % of fluorescent control [12] 0.0073% [at 18.6 µM] | outcome [18]

COC(=O)c1cc(Cl)cc(Cl)c1
inactive: outcome [1] | outcome [3] | outcome [4] | outcome [5] | outcome [6] | outcome [7] | outcome [8] | outcome [15] | outcome [9] | outcome [10] | outcome [11] | outcome [12] | Potency [13] | outcome [18]

CCCC(=O)Nc1ccc(OCC(O)CNC(C)C)c(C(C)=O)c1 (stereo not given)
inactive: outcome [1] | outcome [2] | outcome [3] | fluorescence, relative to Rose Bengal [4] -0.376% [at 18.6 µM] | fluorescence, % of fluorescein control [5] -0.0898% [at 18.6 µM] | fluorescence, % of triamterene [6] 0.0234% [at 18.6 µM] | fluorescence, % of fluorescent control [7] -0.0649% [at 18.6 µM] | fluorescence, % of fluorescein [8] -0.0845% [at 18.6 µM] | fluorescence, % of fluorescent control [15] 0.175% [at 18.6 µM] | fluorescence, % of fluorescent control [16] 0.214% [at 18.6 µM] | fluorescence, % of Rose Bengal [10] -0.252% [at 18.6 µM] | fluorescence, % of fluorescein control [11] -0.0602% [at 18.6 µM] | fluorescence, % of fluorescent control [12] 0.0344% [at 18.6 µM] | Potency [13] | outcome [18]

O/N=C/C=N/O
inactive: outcome [2] | Potency [14] | outcome [3] | Potency [19] | outcome [4] | outcome [5] | outcome [6] | outcome [7] | outcome [8] | outcome [9] | outcome [16] | outcome [10] | outcome [17] | outcome [11] | outcome [12] | Potency [13]

C[C@H]1[C@@H](c2ccccc2)NC(=O)N1C
inactive: outcome [1] | outcome [2] | outcome [3] | outcome [4] | outcome [5] | outcome [6] | outcome [7] | outcome [8] | outcome [15] | outcome [9] | outcome [10] | outcome [17] | outcome [11] | outcome [12]

CC(=O)Nc1ccc(OC(=O)c2ccccc2OC(C)=O)cc1
inactive: outcome [1] | Potency [14] | outcome [3] | outcome [4] | outcome [6] | outcome [7] | outcome [8] | outcome [9] | outcome [16] | outcome [10] | outcome [17] | outcome [11] | outcome [12] | Potency [13]

CC(=O)OC(C)=O
inactive: outcome [1] | outcome [3] | outcome [4] | outcome [5] | outcome [6] | outcome [7] | outcome [8] | outcome [15] | outcome [9] | outcome [16] | outcome [10] | outcome [17] | outcome [11] | outcome [12] | Potency [13]

COP(=O)(O)OP(=O)(O)OC
inactive: outcome [1] | outcome [2] | outcome [3] | Potency [19] | outcome [5] | outcome [6] | outcome [7] | outcome [8] | outcome [9] | outcome [16] | outcome [10] | outcome [17] | outcome [11] | outcome [12]

C=C(C)C1CC=C(C)C(=O)C1 (stereo not given)
inactive: outcome [1] | outcome [2] | outcome [3] | outcome [5] | outcome [6] | outcome [7] | outcome [8] | outcome [15] | outcome [9] | outcome [10] | outcome [17] | outcome [12] | Potency [13] | outcome [18]

CC(C)NCC(O)c1ccc2ccccc2c1 (stereo not given)
inactive: Potency [14] | outcome [3] | Potency [19] | outcome [4] | outcome [5] | outcome [6] | outcome [7] | outcome [8] | outcome [9] | outcome [16] | outcome [10] | outcome [11] | outcome [12] | outcome [18]

C/C=C(\C)C(=O)OCCc1ccccc1
inactive: outcome [1] | Potency [14] | outcome [3] | outcome [4] | outcome [5] | outcome [6] | outcome [7] | outcome [8] | outcome [9] | outcome [16] | outcome [10] | outcome [17] | outcome [12]

COc1ccc2c(c1)c1c3n2CCN(C)C3=NCC1
inactive: outcome [1] | Potency [14] | outcome [3] | Potency [19] | outcome [4] | outcome [6] | outcome [7] | outcome [8] | outcome [15] | outcome [16] | outcome [10] | outcome [17] | outcome [12] | Potency [13]

O=NN(CCCl)C(=O)NC1CCCCC1
inactive: outcome [1] | Potency [14] | outcome [3] | Potency [19] | outcome [4] | outcome [5] | outcome [6] | outcome [7] | outcome [8] | outcome [15] | outcome [9] | outcome [10] | outcome [17] | outcome [11] | outcome [12]

C=CCN1C[C@H](C(=O)N(CCCN(C)C)C(=O)NCC)C[C@@H]2c3cccc4[nH]cc(c34)C[C@H]21
inactive: outcome [1] | outcome [4] | outcome [6] | outcome [7] | outcome [8] | outcome [15] | outcome [9] | outcome [10] | outcome [17] | outcome [11] | outcome [12] | Potency [13] | outcome [18]
